Measurements: PubChem BioAssay AID1852 (Sanford-Burnham Center for Chemical Genomics, 2009)
In all, about 2,500 compounds went through this assay and about 1,100 (44%) were called active.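 Rule for the calls: active = inhibition above 50% at 4 µM in the single-point screen; inactive = inhibition of 50% or less.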 So high a share suggests a set chosen from earlier hits. This is one part of the list.

assay: blockers of TNF-a NF-kB luciferase induction – cell-based, HEK293T NF-kB-Luc, luminescence, selectivity assay for NOD1/NOD2 signaling inhibitor project, primary screen (AID 1852); details: TNF-a induced, 14 h, at 4 µM, hits give high values

Structure (SMILES) | inhibition
CCOc1ccc(Nc2nc(N)c3ccccc3n2)cc1 | -144% (inactive)
O=C(CN1C(=O)c2ccccc2S1(=O)=O)c1ccc2c(c1)OCCCO2 | 95.7% (active)
CCCCCCCCCn1ccc(=N)cc1 | 76.4% (active)
COc1ccc(Nc2oc(COc3ccccc3OC)nc2C#N)cc1 | 77.8% (active)
C=CC[n+]1c(/C=C2\C=Cc3cc(C)ccc3N2CC)ccc2ccccc21 | 74.1% (active)
CCOC(=O)c1cc(-c2ccccc2)sc1NC(=O)c1cc(OC)c(OC)c(OC)c1 | -26.7% (inactive)
COc1cc(/C=C2/CCc3ccccc3C2=O)cc(OC)c1OC | -23.8% (inactive)
COc1ccc(C(=O)c2ccccc2)c2c(O)ccc(C(=O)c3ccccc3)c12 | 53.3% (active)
Cc1[nH]n(-c2ccccc2)c(=O)c1/C=N/NC(=O)c1cccc(F)c1 | -0.8% (inactive)
O=C(Nc1nc(-c2cccs2)cs1)c1ccc(S(=O)(=O)N2CCCC2)cc1 | 83.9% (active)
Cc1cc(Cl)c(S(=O)(=O)N2CCCCCC2)cc1OCC(=O)NC1CCCCC1 | 55.3% (active)
COCCCN(C(=O)Cc1ccc(Cl)c(Cl)c1)c1c(N)n(Cc2ccccc2)c(=O)[nH]c1=O | 7.8% (inactive)
Nc1nccc(-c2ccc(-n3cnc4ccccc43)cc2)n1 | 67% (active)
COc1ccc(NC(=O)Nc2nnc(-c3ccncc3)s2)cc1 | 30% (inactive)
CCOc1ccc(C(=O)C(CCC(CN(C)C)C(=O)c2ccc(OCC)cc2)CN(C)C)cc1 (stereo unspecified) | 12.6% (inactive)
COc1cccc(/C=N/NC(=O)CNC(=O)C(c2ccccc2)c2ccccc2)c1O | 92.3% (active)
Cc1nc(N2CCN(c3ccccn3)CC2)c2c(C)c(C(=O)Nc3ccccc3F)sc2n1 | 4.6% (inactive)
O=[N+]([O-])c1cc(Cl)cc(/C=N/NC(=S)Nc2cc(S(=O)(=O)N3CCOCC3)ccc2Cl)c1O | 49.1% (inactive)
Cc1ccc(-n2nc3c(=O)n(CC(=O)NC(C)CCc4ccccc4)nc(C)c3c2C)cc1 (stereo unspecified) | 50% (active)
c1ccc2c(c1)ncn2-c1ccc(-c2ccnc(-c3ccncc3)n2)cc1 | 59.7% (active)
O=C1c2cccc(OCC(=O)N3CCCc4ccccc43)c2CCN1Cc1ccc(Br)cc1 | -77.8% (inactive)
COc1cc(NC(=O)COc2cc(O)c3c(c2)OC(C)(C)CC3=O)cc(OC)c1OC | 64.6% (active)
CC(C)C[C@H](NC(=O)c1nc[nH]c1C(=O)N1CCN(C(=O)OC(C)(C)C)CC1)C(=O)OC(C)(C)C | 2.4% (inactive)
O=C(N/N=C/c1ccc([N+](=O)[O-])s1)c1ccncc1 | 45.8% (inactive)

Structure (SMILES) | inhibition
CCCCCCc1cc2cc(C(=O)OCC)c(=O)oc2cc1O | 9.4% (inactive)
CN(C)CC(CCC(CN(C)C)C(=O)c1ccccc1)C(=O)c1ccccc1 (stereo unspecified) | 102% (active)
Cc1ccc(S(=O)(=O)Nc2ccc(Br)cc2/C=N/n2cnnc2)cc1 | 47.3% (inactive)
COc1cc(/C=C2/C(=O)NN(c3cccc(Cl)c3)C2=O)cc(Br)c1O | 0.8% (inactive)
CS(=O)(=O)N1CCC(C(=O)Nc2cccc(Cl)c2)CC1 | 4.2% (inactive)
Cc1ccc(Cl)c(NC(=O)COC(=O)c2ccccc2C(=O)c2ccc(Cl)c([N+](=O)[O-])c2)c1Cl | 84.2% (active)
CN1C(=O)C(C)(C)c2cc(S(=O)(=O)N3CCN(c4ccccc4)CC3)ccc21 | 16% (inactive)
Cc1nc(SCCC(=O)O)c2cc(-c3ccccc3)sc2n1 | 48.4% (inactive)
Cc1cc(-c2n[nH]c(=S)n2/N=C/C(Cl)=C/c2ccccc2)n[nH]1 | -31.5% (inactive)
COc1cc(/C=N/Nc2nc3c(c(=O)n(C)c(=O)n3C)n2Cc2ccccc2)ccc1OC(=O)c1ccco1 | 52.5% (active)
Cc1cccc(NC(=O)C2CCN(S(=O)(=O)c3ccc4c(c3)NC(=O)CO4)CC2)c1 | 11.7% (inactive)
COc1ccc(CCNc2cc(N3CCN(C(=O)c4ccccc4F)CC3)ccc2[N+](=O)[O-])cc1OC | 85.7% (active)
Oc1c(I)cc(Cl)c2cccnc12 | 104% (active)
O=[N+]([O-])c1ccc(/C=N/NC(=S)Nc2ccc(Cl)cc2Cl)s1 | 31.8% (inactive)
Cc1sc2nc(CSc3ccccc3)nc(N3CCC(C(N)=O)CC3)c2c1C | 53.5% (active)
O=C(Nc1ccc(Cl)c(Cl)c1)Nc1ccc(Br)cc1F | 106% (active)
Cc1sc(NC(=O)c2ccccc2)c(C(c2ccccn2)N2CCN(CCO)CC2)c1C (stereo unspecified) | 51.9% (active)
N#CC1=C(N)N2C(=C(C#N)C1c1ccc(Br)cc1)Nc1ccccc12 (stereo unspecified) | 86.9% (active)
N#CCCS(=O)(=O)c1nnnn1-c1ccccc1 | 75.5% (active)
O=C(Nc1ccc(Oc2ccccc2)cc1)C1CCN(c2c3c(nc4ncnn24)CCC3)CC1 | 62% (active)
Cc1ccc(-n2c(-c3ccc(Br)cc3)c[n+]3c2CCc2ccc4cccnc4c2-3)cc1 | 85% (active)
C=C(CCC(=O)c1ccccc1)C(=O)c1ccccc1 | -0.6% (inactive)
O=[N+]([O-])c1ccc(NC(=S)NCCc2ccc(Cl)cc2)cc1 | 87.9% (active)
COc1ccc(-c2cc(C(F)(F)F)nc(S(C)(=O)=O)n2)cc1OC | 89.3% (active)

Structure (SMILES) | inhibition
CCc1ccc(C(=O)Nc2nc3ccccc3[nH]2)cc1 | 103% (active)
O=C(c1ccc(S(=O)(=O)c2cccc(Cl)c2)c([N+](=O)[O-])c1)N1CCN(Cc2ccccc2)CC1 | 53.1% (active)
Cc1c(Cc2ccccc2)c(=O)oc2cc(O)cc(O)c12 | -8.9% (inactive)
CCCn1c(SCC(=O)Nc2nc3c(s2)CCCC3)nc2c1c(=O)n(C)c(=O)n2C | 71.4% (active)
Oc1c(I)cc(I)c2cccnc12 | 89% (active)
COc1ccc2[nH]c(=O)c3c(c2c1)OC(C)(C)C=C3 | 74.7% (active)
O=C(Nc1ccc(Cl)c(Cl)c1)OCc1cnc(Cl)s1 | -13.5% (inactive)
Cc1ccccc1-c1nc(CS(=O)(=O)CC(=O)NCCc2ccccc2)c(C)o1 | 10% (inactive)
Cc1c(CCC(=O)O)c(=O)oc2c(C)c3occ(-c4ccc(Cl)cc4)c3cc12 | 59.5% (active)
COc1cc(C2CC(c3cccs3)=NN2C(=O)CCl)ccc1OC(F)F (stereo unspecified) | 40.7% (inactive)
Cc1ccc(NC(=O)CSc2ncnc3ccccc23)cc1S(=O)(=O)N1CCOCC1 | 39.8% (inactive)
CCOc1cc(/C=C2\CCC/C(=C\c3cc(Cl)c(O)c(OCC)c3)C2=O)cc(Cl)c1O | 87.7% (active)
CCn1c(SCC(=O)Nc2ccc(OC)cc2)nc2nc3c(cc2c1=O)CCCC3 | -16.7% (inactive)
O=c1c(C(c2ccccc2)c2c(O)sc3ccccc3c2=O)c(O)sc2ccccc12 | 77.7% (active)
Cc1nc(C2CCC3C4CCC5=CC(=O)CC[C@]5(C)C4CC[C@]23C)cs1 (stereo partly specified) | 34.9% (inactive)
Cc1nc(N)c(C#N)c(-c2cccnc2)c1-c1ccccc1 | 98.5% (active)
COc1ccc(C(=O)Nc2ccc(-c3ccc(C)o3)cc2)cc1S(=O)(=O)N1CCOCC1 | 66.1% (active)
C=C(C(=O)c1ccccc1)C(CC(=O)c1ccccc1)c1ccccc1 (stereo unspecified) | -23.3% (inactive)
Nc1nc(CCl)nc(Nc2ccc3ccccc3c2)n1 | -13.4% (inactive)
O=C(NC(=S)N1CCN(Cc2ccc3c(c2)OCO3)CC1)c1cccc(Br)c1 | 76.1% (active)
Cc1cc(C(=O)COc2cccnc2[N+](=O)[O-])c(C)n1Cc1ccco1 | -11% (inactive)
Cc1nc([N+](=O)[O-])c(Br)n1CC(=O)c1ccc2ccccc2c1 | 25.6% (inactive)
CCC(C)NC(=O)Cn1cnc2sc(C)c(S(=O)(=O)N3CCN(c4ccccc4OC)CC3)c2c1=O (stereo unspecified) | 9.7% (inactive)
Cc1ccc(NC(=O)C2=C(c3ccccc3)S(=O)(=O)CCS2(=O)=O)cc1 | 65% (active)

Structure (SMILES) | inhibition
CC(=O)Nc1nc(C)c(-c2csc(Nc3cccc([N+](=O)[O-])c3)n2)s1 | 24.8% (inactive)
O=C(NCCc1ccccc1)c1ccc2c(c1)OCO2 | -77.5% (inactive)
O=C(CN1C(=O)c2ccccc2S1(=O)=O)c1ccc(F)cc1 | 29.1% (inactive)
C/C(=N\NC(=O)c1ccc(Cl)c(Cl)c1)c1ccccn1 | 102% (active)
COc1ccc(Cn2c(O)c(C=Nc3ccccc3C(=O)O)c3ccccc3c2=O)cc1 | 69.6% (active)
Cc1ccc(-n2ncc3c2CCCC3NC(=O)c2ocnc2C)cc1C (stereo unspecified) | 49.3% (inactive)
Cn1cc(S(=O)(=O)N2CCc3ccccc32)cc1C(=O)Nc1ccc(Cl)cc1 | 24.7% (inactive)
O=C(CNC(=O)OCc1ccccc1)Oc1cc2oc(=O)cc(-c3ccccc3)c2cc1Cl | 83.1% (active)
Cc1ccc(S(=O)(=O)Nc2ccc(O)c3ccccc23)c(C)c1 | 92.3% (active)
O=C(N/N=C/c1ccc([N+](=O)[O-])o1)c1ccccc1NS(=O)(=O)c1cccs1 | 61.1% (active)
Cc1ccc(C)c(S(=O)(=O)/N=C2\C=C(NS(=O)(=O)c3ccccc3)C(=O)c3ccccc32)c1 | 102% (active)
Cc1ccccc1Cn1c(C)nc2ccccc21 | 32% (inactive)
Cc1noc(C)c1S(=O)(=O)N1CCCC(C(=O)NCc2ccccc2Cl)C1 (stereo unspecified) | 21.1% (inactive)
Cc1cc(C(=O)NC2CCCc3c2cnn3-c2ccc(C)c(C)c2)n(C)n1 (stereo unspecified) | 74.6% (active)
CC(/C=C/c1ccccc1)=N/NC(=O)c1cccc(Br)c1 | 13.3% (inactive)
CCC(=O)NC(c1ccc(C)cc1)c1cc([N+](=O)[O-])c2cccnc2c1O (stereo unspecified) | 84.6% (active)
COc1ccc2[nH]c3c(c2c1)CCN1C(=O)N([C@@H](C)C(=O)NC2CC2)C(=O)[C@]31C | 24.6% (inactive)
CC(C)c1noc2ncc(C(=O)c3cc(Cl)cc(Cl)c3O)cc12 | 60.1% (active)
CCCCc1c(C)c(C#N)c2[nH]c3ccccc3n2c1=O | 44.9% (inactive)
O=C(CCl)Nc1ccccc1C(=O)NCc1ccccc1 | -4% (inactive)
Cc1cc(C)n(Cc2ccc(NC(=O)c3ccc(COc4ccccc4Br)cc3)cc2)n1 | 46.2% (inactive)
O=C1C=C(N2CCOCC2)c2ccccc2C1=O | 23.7% (inactive)
CCCC1/C(=N/O)CC(c2ccccc2)NC1c1ccccc1 (stereo unspecified) | 31.6% (inactive)
Cc1nc2ccc(NS(=O)(=O)c3c(C)c(C)cc(C)c3C)cc2s1 | 61.8% (active)
